Data reported in PubChem BioAssay (Tox21).
Results filed as inconclusive are left out. Entries that show only a call come without a potency. The source made the active and inactive calls. Calls follow the shape of the dose curve; as a rule, active = well fitted inhibition curve with a large enough effect in the signal ratio in the repeat runs (not every such curve was filed as active); inconclusive = weak or mixed curves, or effect the other way; inactive = no such curve, though single readings can be large or run the other way; the % refers to the signal ratio.

Each compound was assayed against Peroxisome proliferator-activated receptor delta (Homo sapiens) (UniProt Q03181) (assay: qHTS assay to identify small molecule antagonists of the peroxisome proliferator-activated receptor delta (PPARd) signaling pathway (AID 743215;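 also: cells stimulated with agonist L165041 at 300 nM final during compound exposure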)). Settings: HEK293H PPARd-UAS-bla, beta-lactamase FRET ratio, antagonist, 17 h; series mostly up to 62 µM.
Source text: U.S. Tox21 Program National Center for Advancing Translational Sciences [NCATS] NIH Chemical Genomics Center [NCGC] U.S. Environmental Protection Agency [EPA] National Institutes of Environmental Health Sciences [NIEHS] National Toxicology Program [NTP] U.S. Food and Drug Administration [FDA] Tox21 Assay Overview: The peroxisome proliferator-activated receptors (PPARs) are lipid-activated transcription factors of the nuclear receptor superfamily with three distinct subtypes namely PPAR alpha, PPAR delta (PPARd) and PPAR gamma. All these subtypes heterodimerizes with Retinoid X receptor (RXR) and have different physiological functions. […] To identify the compounds that inhibit PPAR-delta signaling, GeneBLAzer PPAR delta UAS-bla HEK293H cell line (Invitrogen, Carlsbad, CA, USA) containing a beta-lactamase reporter gene under the control of an Upstream Activator Sequence (UAS) was used to screen the Tox21 compound library.
Tox21 Assay Protocol Summary: PPARd-bla cells were dispensed at 3000 cells/5uL/well in 1536-well black wall/clear bottom plates using a Multidrop Combi (Thermo Fisher Scientific, Waltham, MA) dispenser. After the assay plates were incubated at 37 C and 5% CO2 for 5 h, 23 nL of compounds dissolved in DMSO, positive controls or DMSO only was transferred to the assay plate by a Pintool station (Kalypsys, San Diego, CA), followed by addition of 1ul L165041 (300 nM, final concentration in the wells). The assay plates were incubated at 37 C for 17 h, and then 1 uL of LiveBLAzerTM B/G FRET substrate was added using a Bioraptr Flying Reagent Dispenser (FRD) workstation (Beckman Coulter, Indianapolis, IN, USA). The assay plates were incubated at room temperature for 2 h and fluorescence intensity was measured by an Envision plate reader (PerkinElmer, Shelton, CT).

Sequence of Peroxisome proliferator-activated receptor delta (Homo sapiens) (Q03181 whole entry, looked up): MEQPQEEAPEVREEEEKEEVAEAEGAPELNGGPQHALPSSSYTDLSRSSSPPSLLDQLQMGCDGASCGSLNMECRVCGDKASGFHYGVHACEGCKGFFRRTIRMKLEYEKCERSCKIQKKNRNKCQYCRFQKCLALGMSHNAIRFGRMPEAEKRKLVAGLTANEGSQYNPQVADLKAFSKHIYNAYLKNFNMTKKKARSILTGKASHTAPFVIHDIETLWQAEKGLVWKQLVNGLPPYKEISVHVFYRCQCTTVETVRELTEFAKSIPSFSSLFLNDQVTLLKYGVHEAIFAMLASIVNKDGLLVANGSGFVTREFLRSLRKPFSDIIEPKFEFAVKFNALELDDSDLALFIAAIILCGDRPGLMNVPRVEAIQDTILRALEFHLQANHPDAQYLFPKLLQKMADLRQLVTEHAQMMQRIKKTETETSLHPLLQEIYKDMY

Row | Compound | Potency
1 | C[Si](C)(C)O[Si](C)(C)C | inactive
2 | c1ccc(Nc2ccccc2)cc1 | inactive
3 | Cc1cccc(C(=O)O)c1 | inactive
4 | Cc1c(OCC(F)(F)F)ccnc1CS(=O)c1nc2ccccc2[nH]1 (stereo not given) | inactive
5 | CC(C)Oc1ccc2c(=O)c(-c3ccccc3)coc2c1 | inactive
6 | CCCCC/C=C/C=C/C=O | inactive
7 | CCOC(=O)C(C#N)=C(c1ccccc1)c1ccccc1 | inactive
8 | CN(C)c1nc(N(C)C)nc(N(C)C)n1 | inactive
9 | OC1CCCCCCCCCCC1 | inactive
10 | O=C=Nc1ccc(Cc2ccc(N=C=O)cc2)cc1 | inactive
11 | c1ccc2c(c1)c1cccc3ccc4cccc2c4c31 | inactive
12 | CCCCC(CC)COP(=O)(OCC(CC)CCCC)OCC(CC)CCCC (stereo not given) | inactive
13 | CC(=O)C1(C)CC2=C(CCCC2(C)C)CC1C (stereo not given) | inactive
14 | O=C(/C=C/c1ccccc1)OCc1ccccc1 | inactive
15 | COC(=O)c1ccccc1 | inactive
16 | COc1ccc(OC)c(C(O)CNC(=O)CN)c1 (stereo not given) | inactive
17 | Cc1c(C(N)=O)cc([N+](=O)[O-])cc1[N+](=O)[O-] | inactive
18 | Cc1ncc[nH]1 | inactive
19 | c1ccc2c(c1)Oc1ccccc1S2 | inactive
20 | Oc1ccc(O)cc1 | inactive

Row | Compound | Potency
21 | COc1cc([C@@H]2c3cc4c(cc3[C@H](O)[C@H]3COC(=O)[C@H]23)OCO4)cc(OC)c1OC | inactive
22 | O=Cc1ccccc1O | inactive
23 | C#C[C@]1(O)CC[C@H]2[C@@H]3CCc4cc(OC)ccc4[C@H]3CC[C@@]21C | inactive
24 | O=S(=O)(O)c1ccc(O)cc1 | inactive
25 | CN(C)CCC=C1c2ccccc2CCc2ccccc21 | inactive
26 | c1cc(-c2ccncc2)ccn1 | inactive
27 | O=C(O)c1ccccc1Nc1cccc(C(F)(F)F)c1 | inactive
28 | COc1ccccc1/C=C/C=O | inactive
29 | COc1ccc(C(=O)CC(=O)c2ccc(C(C)(C)C)cc2)cc1 | inactive
30 | Cc1[nH]c(=O)c(C#N)cc1-c1ccncc1 | inactive
31 | C=CC(C)(CCC=C(C)C)OC(C)=O (stereo not given) | inactive
32 | CC1=CC2C3CC(C=C3C)C2C1 (stereo not given) | inactive
33 | C=C(C)C(=O)OCCOC(=O)C(=C)C | inactive
34 | Cc1cc2nc3c(=O)[nH]c(=O)nc-3n(C[C@H](O)[C@H](O)[C@H](O)CO)c2cc1C | inactive
35 | Cc1cccc([N+](=O)[O-])c1C | inactive
36 | CC1=CCC(C(C)(C)O)CC1 (stereo not given) | inactive
37 | O=CCCCC=O | inactive
38 | CCCC(=O)O | inactive
39 | OC(CCl)CCl | inactive
40 | O=c1oc(=O)c2cc3c(=O)oc(=O)c3cc12 | inactive
